# Tested on: T1, RSK4(Kin.Dom.2-C-terminal)
# T1 construct: gene RPS6KA6
# 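Also: kd values determined as follow-up on hits from a single-replicate KINOMEscan panel screen.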
row,SMILES,Kd [nM]
1,CCc1nc(-c2cccc(C)c2)c(-c2ccncc2)s1,120
2,OCCCNc1nccc(-c2c(-c3cccc(C(F)(F)F)c3)nn3cc(C(F)(F)F)ccc23)n1 [GW630813],2700
3,Nc1nc(-c2ccccc2F)c(-c2ccnc3ccccc23)s1 [GW560459],28

# Reference: article PMC5540273 (PLoS ONE, 2017)
